# The whole screen tested about 69,000 compounds, of which about 1,000 (1.4%) showed an effect of 50% or more. Only a selection was taken, and strong results are over-represented in it overall.
# Test system: Leishmania donovani
# Test: Leishmania intramacrophage assay
# Assay type: functional, organism-based
# Design: scale not given: in the data most compounds retested in dose-response had high values
smiles,measurement,setting,value
CC1CN(C(=O)c2cccc(OCc3cscn3)c2)CCO1 (stereo not given),Percent Effect,30 µM,15.03%
CNC(=O)CN([C@H]1C[C@H]2CCOC[C@H]2C1)S(=O)(=O)c1ccccc1,Percent Effect,"30.3 µM, […]",-15.54%
O=c1oc(-c2cccs2)nn1CC1(O)CCCCC1,Percent Effect,"30.3 µM, […]",-0.7487%
COc1cccc2c1OCC(NCCCOc1cccnc1)C2 (stereo not given),Percent Effect,"30.3 µM, […]",0.7744%
O=C(O)C(F)(F)F.c1ncn(Cc2cn3c(n2)CN(CC2CCCC2)CC3)n1,Percent Effect,"30.3 µM, […]",-12.84%
CC(NCC1(N(C)C)CCOCC1)c1ccc(SC(F)F)cc1 (stereo not given),Percent Effect,"30.3 µM, […]",43.5%
CCc1ccc(C(=O)N2CC(C(=O)NC(C)C)C3(CCOCC3)C2)cc1 (stereo not given),Percent Effect,"30.3 µM, […]",20.17%
CN(C)C(=O)c1cnc2n1CCN(Cc1ccsc1)C2.O=C(O)C(F)(F)F,Percent Effect,"30.3 µM, […]",24.8%
Cc1ccc(C(=O)OC(C)Cn2cccn2)c(=O)[nH]1 (stereo not given),Percent Effect,"30.3 µM, […]",9.557%
Cc1ccc(C(=O)NC(C)Cn2cccn2)c(=O)[nH]1 (stereo not given),Percent Effect,"30.3 µM, […]",61.08%
Cc1ccc(C(=O)NCC(C)Cn2cccn2)c(=O)[nH]1 (stereo not given),Percent Effect,"30.3 µM, […]",5.92%
CCC(O)CN1CCN(C(=O)c2ccn(C)c(=O)c2)CC1 (stereo not given),Percent Effect,30 µM,25.79%
CSCCC(Nc1nc(C)cc(C)n1)C(=O)NC(C)(C)CO (stereo not given),Percent Effect,"30.3 µM, […]",-4.466%
COC1CCCN(C(=O)Nc2nc(C)n(C)n2)C1 (stereo not given),Percent Effect,"30 µM, 30.03 µM",27.05%
O=C(NCCCN1CCc2ccccc2C1)c1cccnc1O,Percent Effect,"30 µM, 30.03 µM",26.46%
O=C(c1ccoc1)N(Cc1cccnc1)C1CC1,Percent Effect,"30.3 µM, […]",22.13%
O=C(c1ccoc1)N(Cc1ccncc1)C1CC1,Percent Effect,"30.3 µM, […]",53.31%
O=C(c1ccoc1)N(Cc1ccccn1)C1CC1,Percent Effect,"30.3 µM, […]",-9.366%
CSc1ccc(-c2nc(CN3CCC(NC(C)=O)CC3)c(C)o2)cc1,Percent Effect,"30.3 µM, […]",13.21%
CSc1ccc(-c2nc(CN3CCC(C(N)=O)CC3)c(C)o2)cc1,Percent Effect,"30.3 µM, […]",-4.149%
CNC(=O)C1CCN(Cc2nc(-c3ccc(SC)cc3)oc2C)C1 (stereo not given),Percent Effect,"30.3 µM, […]",7.886%
CSc1ccc(-c2nc(CN3C[C@@H](C)NC[C@@H]3C)c(C)o2)cc1,Percent Effect,"30.3 µM, […]",42.57%
CSc1ccc(-c2nc(CN3CCC(CN)C3)c(C)o2)cc1 (stereo not given),Percent Effect,"30.3 µM, […]",98.64%
CSc1ccc(-c2nc(CN3CCNCC3C)c(C)o2)cc1 (stereo not given),Percent Effect,"30.3 µM, […]",81.77%
CNS(=O)(=O)c1cc(C(=O)NC2COc3ccccc3C2)ccc1OC (stereo not given),Percent Effect,"30.3 µM, […]",-9.324%
CN(C)C(=O)c1cccc(CCNc2ccccc2S(C)(=O)=O)c1,Percent Effect,"30.3 µM, […]",7.886%
CCN(Cc1cn(CC2CCNCC2)nn1)CC1CCCO1 (stereo not given),Percent Effect,"30.3 µM, […]",62.19%
CN(Cc1cn(C2CCNCC2)nn1)CC1CCCO1 (stereo not given),Percent Effect,"30.3 µM, […]",7.398%
CN(Cc1cn(CC2CCNCC2)nn1)CC1CCCCO1 (stereo not given),Percent Effect,"30.3 µM, […]",-23.25%
Cc1ccccc1-n1cc(-c2ccnc(N3CCCC(O)C3)n2)cn1 (stereo not given),Percent Effect,"30.3 µM, […]",16.96%
COC[C@H]1CCCN1c1nccc(-c2cnn(-c3ccccc3C)c2)n1,Percent Effect,"30.3 µM, […]",41.43%
Cc1ccccc1-n1cc(-c2ccnc(N3CCCC(CN)C3)n2)cn1 (stereo not given),Percent Effect,"30.3 µM, […]",67.45%
COc1ccccc1N1CCN(Cc2nccc(OC)c2OC)CC1=O,Percent Effect,"30.3 µM, […]",-10.47%
CN(Cc1ccc2c(c1)OCO2)C(=O)c1ccc(C2CCCO2)s1 (stereo not given),Percent Effect,"30.3 µM, […]",-16.35%
CC1CCCN(CCCNC(=O)Cc2csc(-c3ccoc3)n2)C1 (stereo not given),Percent Effect,"30.3 µM, […]",9.746%
O=C(CCNc1ncccn1)NCc1ccc(Br)s1,Percent Effect,"30.3 µM, […]",14.9%
Cc1nn(C)c(C)c1CN(C)c1nc(C2CC2)nc2c(C)nn(C)c12,Percent Effect,"30.3 µM, […]",-21.06%
Cc1nn(C)c2c(N(C)Cc3cccs3)nc(C3CC3)nc12,Percent Effect,"30.3 µM, […]",56.51%
Cc1nn(C)c2c(N(C)Cc3ccco3)nc(C3CC3)nc12,Percent Effect,"30.3 µM, […]",10.49%
CN1CCOC(CNCCOc2cccc(C#N)c2)C1 (stereo not given),Percent Effect,"30.3 µM, […]",25.34%
Cn1cccc1C(=O)NCc1cn2c(n1)CN(CC1CCOC1)CC2 (stereo not given),Percent Effect,"30.3 µM, […]",22.42%
CC(C)CCN1CCN(C(=O)c2ccc(=O)[nH]n2)CC1,Percent Effect,"30.3 µM, […]",20.4%
Cc1cc(NC(=O)CN2CCCC2c2noc(C(C)C)n2)on1 (stereo not given),Percent Effect,30 µM,7.102%
O=C(Cn1ccc2c(Cl)cccc21)N1CCCC1,Percent Effect,"30.3 µM, […]",16.62%
CC(=O)N1CCN(C(=O)Cn2ccc3c(Cl)cccc32)CC1,Percent Effect,"30.3 µM, […]",1.884%
CN1CCN(C(=O)Cn2ccc3c(Cl)cccc32)CC1,Percent Effect,"30.3 µM, […]",54.77%
Cc1cc(C)c(CNC(=O)N2CCN(c3ncccn3)CC2)c(=O)[nH]1,Percent Effect,"30 µM, 30.03 µM",-5.034%
COc1ccc(C(CN2CCN(C)CC2)Nc2ncccn2)cc1 (stereo not given),Percent Effect,"30.3 µM, […]",-7.981%
Cc1cccc(CNC(CN2CCN(C)CC2)c2ccccc2)c1 (stereo not given),Percent Effect,"30 µM, 30.03 µM",98.99%
COc1cccc(CNC(CN2CCN(C)CC2)c2ccccc2)c1 (stereo not given),Percent Effect,"30 µM, 30.03 µM",76.19%
CNS(=O)(=O)c1cccc(C(C)NCc2cccc(O)c2)c1 (stereo not given),Percent Effect,"30.3 µM, […]",23.7%
O=C(C(CNCc1cccc(O)c1)c1ccccc1)N1CCOCC1 (stereo not given),Percent Effect,"30.3 µM, […]",17.14%
COCCN1CCC(NCc2cccc(C)c2)C1 (stereo not given),Percent Effect,30 µM,11.56%
Cc1cc(C)cc(CNC(c2ccccc2)c2nccn2C)c1 (stereo not given),Percent Effect,30 µM,35.61%
COc1cccc(C(=O)N2CCN(CC(O)c3ccccc3)CC2)c1 (stereo not given),Percent Effect,"30.3 µM, […]",-2.836%
O=C(c1nnn(-c2ccc(F)cc2)n1)N1CCC(O)CC1,Percent Effect,"30.3 µM, […]",1.215%
O=C(c1cn(CCN2CCCCC2)nn1)N1CCSCC1,Percent Effect,"30.3 µM, […]",25.8%
CC(O)CN1CC(C)(C)CN(C(=O)CCc2ccccc2)CC1=O (stereo not given),Percent Effect,"30.3 µM, […]",-1.72%
O=C(CN1CCOC(Cn2cccn2)C1)NCCc1ccc(F)cc1 (stereo not given),Percent Effect,"30 µM, 30.03 µM",1.853%
COCCn1c2c(ccc1=O)CCN(C(=O)Cc1ccsc1)CC2,Percent Effect,"30.3 µM, […]",55.32%
O=C(Cc1ccsc1)N1CCc2ccc(=O)n(CC3CC3)c2CC1,Percent Effect,"30.3 µM, […]",10.53%
COCCn1c2c(ccc1=O)CCN(C(=O)Cc1cccs1)CC2,Percent Effect,"30.3 µM, […]",20.34%
O=C(O)c1cccc(S(=O)(=O)N2CCOc3ccccc32)c1,Percent Effect,30 µM,14.21%
COc1ccc(C2CC(=O)NCc3nc(N(C)C)sc32)c(O)c1 (stereo not given),Percent Effect,"30.3 µM, […]",16.16%
COc1cc2c(cc1C1CC(=O)NCc3nc(N(C)C)sc31)CCC2 (stereo not given),Percent Effect,"30.3 µM, […]",11.87%
COc1ccc(C(C)C)cc1C1CC(=O)NCc2nc(N(C)C)sc21 (stereo not given),Percent Effect,"30.3 µM, […]",60.09%
C[C@@H]1CN(C2Cc3ccccc3C2)CC[C@@]1(O)C1CCOCC1,Percent Effect,"30.3 µM, […]",63.81%
C[C@@H]1CN(C2CCCCC2)CC[C@@]1(O)C1CCOCC1,Percent Effect,"30.3 µM, […]",-0.4391%
C[C@@H]1CN(C2CCN(c3ccccc3)CC2)CC[C@@]1(O)C1CCOCC1,Percent Effect,"30.3 µM, […]",22.22%
CN(C)C(=O)NC1COC2(CCN(Cc3nccn3C)CC2)C1 (stereo not given),Percent Effect,"30 µM, 30.03 µM",3.872%
c1cnnc(N2CCCC2CNCc2nc(-c3ccoc3)no2)c1 (stereo not given),Percent Effect,30 µM,14.13%
COC(=O)c1cccn1C1CCN(Cc2cccnc2)CC1,Percent Effect,30 µM,38.52%
O=C(O)C(F)(F)F.c1csc(CN2CCCn3cnc(COCC4CC4)c3C2)n1,Percent Effect,"30.3 µM, […]",26.9%
Cc1ccc(CN2CCCn3nnc(COCCN(C)C)c3C2)s1.O=C(O)C(F)(F)F.O=C(O)C(F)(F)F,Percent Effect,"30.3 µM, […]",66.44%
Cc1ccc(CN2CCc3c(COC(C)C)nn(C)c3C2)s1.O=C(O)C(F)(F)F,Percent Effect,"30.3 µM, […]",54.88%
O=C(O)C(F)(F)F.c1ccc(CN2CCCn3nnc(Cn4cccc4)c3C2)nc1,Percent Effect,"30.3 µM, […]",-22.64%
Cc1ccc(CN2Cc3nnn(C)c3C(COCCN(C)C)C2)s1.O=C(O)C(F)(F)F.O=C(O)C(F)(F)F (stereo not given),Percent Effect,"30 µM, 30.03 µM",25.22%
Cc1ccc(CN2CCc3c(COCC4CC4)nn(C)c3C2)s1.O=C(O)C(F)(F)F,Percent Effect,"30.3 µM, […]",25.61%
O=C(O)C(F)(F)F.c1ccc(CN2CCCn3nnc(CNc4ncccn4)c3C2)nc1,Percent Effect,"30.3 µM, […]",67.35%
Cc1ccc(CN2CCCn3nnc(COCC4CC4)c3C2)s1.O=C(O)C(F)(F)F,Percent Effect,"30 µM, 30.03 µM",16.69%
COCc1nn(C(C)C)c2c1CCN(Cc1ccc(C)s1)C2.O=C(O)C(F)(F)F,Percent Effect,"30 µM, 30.03 µM",26.5%
O=C(O)C(F)(F)F.c1csc(CN2CCCn3nnc(COCC4CC4)c3C2)n1,Percent Effect,"30.3 µM, […]",52.28%
Fc1ccc(CN2CCCn3nnc(COCC4CC4)c3C2)cc1.O=C(O)C(F)(F)F,Percent Effect,"30.3 µM, […]",-0.08958%
O=C(O)C(F)(F)F.c1cnc(NCc2nnn3c2CN(Cc2ccco2)CCC3)nc1,Percent Effect,"30.3 µM, […]",-8.13%
Cc1ccccc1CN1C[C@@H]2CC[C@H](C1)N(CC1CCC1)C2=O,Percent Effect,"30.3 µM, […]",6.524%
COCc1noc(CN2C[C@H](C3CC3)[C@@H](N(C)C)C2)n1,Percent Effect,"30.3 µM, […]",0.8667%
COCCOCCNS(=O)(=O)C1CS(=O)(=O)c2ccccc21 (stereo not given),Percent Effect,"30.3 µM, […]",-2.938%
O=C(Nc1ccc(F)cc1)C1CNCCN1C(=O)CCc1cccnc1 (stereo not given),Percent Effect,"30.3 µM, […]",21.52%
CC1CN(C)CCN1C(=O)c1ccn(-c2ccc(F)cc2)n1 (stereo not given),Percent Effect,30 µM,12.79%
CN(CCN1CCCCCC1)C(=O)c1cc(CN2CCCC(O)C2)on1 (stereo not given),Percent Effect,"30.3 µM, […]",28.93%
COc1cccc2c1OCCCN(Cc1ccc(C(N)=O)c(=O)[nH]1)C2,Percent Effect,"30.3 µM, […]",18.01%
COc1c(CNCc2ccccc2CN2CCOCC2)c(C)nn1C,Percent Effect,"30.3 µM, […]",15.12%
O=C(CN1CCc2cncnc2C1)NC1CCCCNC1=O (stereo not given),Percent Effect,"30.3 µM, […]",3.811%
Cn1cc(CN2C[C@H]3CCC[C@@]3(COCC3CC3)C2)cn1.O=C(O)C(F)(F)F,Percent Effect,"30.3 µM, […]",55.4%
Cc1nc(COC[C@@]23CCC[C@@H]2CN(Cc2cnn(C)c2)C3)cs1,Percent Effect,"30.3 µM, […]",33.3%
Cn1cc(CN2C[C@@H]3COC[C@]3(COCC3CC3)C2)cn1.O=C(O)C(F)(F)F,Percent Effect,"30.3 µM, […]",35.55%
O=C(O)C(F)(F)F.O=C1N(c2ccsc2)CCC12CCCN(CC1CC1)C2 (stereo not given),Percent Effect,"30.3 µM, […]",57%
COCCN1CCCC2(CCN(c3ccsc3)C2=O)C1.O=C(O)C(F)(F)F (stereo not given),Percent Effect,"30.3 µM, […]",-19.62%
CN(C)C(=O)CN1CCCC2(CCN(c3ccsc3)C2=O)C1.O=C(O)C(F)(F)F (stereo not given),Percent Effect,"30 µM, 30.03 µM",-2.413%
Cc1ccoc1C(=O)N1C[C@@H](OCC2CC2)[C@H]2OCCC[C@H]21,Percent Effect,"30.3 µM, […]",18.9%

# From ChEMBL document CHEMBL3988442, “University of Dundee, Small-Polar-MMV Screening Library” (2021)
